This is an account of results in PubChem BioAssay (NCATS).

Records with an inconclusive call do not appear. The source made the active and inactive calls. Calls come from the whole dose curve; as a rule, active = well fitted curve in the direction sought with a large enough effect; inconclusive = small, poorly fitted or top-dose-only effect, or another doubt; inactive = no such curve, though single readings can be large; an effect the other way counts as inactive or inconclusive.

Experiment [1] in a line: qHTS of pediatric cancer cell lines to identify multiple opportunities for drug repurposing: Primary screen for TC32 cells (AID 1347089). Note: nearly all actives have a fitted effect of over 60% in size. Note: potency is the fitted concentration of half-maximal effect. The method, boiled down: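 qHTS, TC32, 48 h drug treatment, CellTiter-Glo luminescence as a proxy for metabolically active cells; primary top concentration 46 µM (MIPE 11-pt, NPC 8-pt); confirmatory 11-pt.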
The nature of experiment [2]: qHTS of pediatric cancer cell lines to identify multiple opportunities for drug repurposing: Primary screen for DAOY cells (AID 1347090). Note: nearly all actives have a fitted effect of over 55% in size. Note: potency is the fitted concentration of half-maximal effect. In a few lines: (§1)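 Cell viability, CellTiter-Glo luminescence; 500-1,000 cells/well, 8- or 11-point titration, 48 h compound exposure at 37 degrees C, 5% CO2. Controls: DMSO neutral, bortezomib 2.3 µM final as positive.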
The nature of experiment [3]: qHTS of pediatric cancer cell lines to identify multiple opportunities for drug repurposing: Primary screen for SJ-GBM2 cells (AID 1347091). Note: potency is the fitted concentration of half-maximal effect. In a few lines:
as §1

Experiment [4] can be described thus: qHTS of pediatric cancer cell lines to identify multiple opportunities for drug repurposing: Primary screen for A673 cells (AID 1347092). Note: nearly all actives have a fitted effect of over 45% in size. Note: potency is the fitted concentration of half-maximal effect. In a few lines: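 Luminescence from CellTiter-Glo, taken after 15 min at room temperature, served as the proxy for metabolically active cells following 48 h treatment. Both potency and efficacy were taken from curves fitted to the titration data.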

Experiment [5] in a line: qHTS of pediatric cancer cell lines to identify multiple opportunities for drug repurposing: Primary screen for SK-N-MC cells (AID 1347093). Note: potency is the fitted concentration of half-maximal effect. In a few lines:
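Metabolically active cells were quantified by ATP-dependent luminescence (CellTiter-Glo, 15 min at room temperature) following 48 h treatment. Cells had been plated at 500-1,000 per well and settled for 5 h beforehand.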

Experiment [6] in a line: qHTS of pediatric cancer cell lines to identify multiple opportunities for drug repurposing: Primary screen for BT-37 cells (AID 1347094). Note: potency is the fitted concentration of half-maximal effect. The method, boiled down: (§2)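 Readout: CellTiter-Glo luminescence, 48 h treatment. Controls DMSO (neutral) and bortezomib 2.3 µM final (positive). Potency and efficacy taken from primary-screen concentration-response curves.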
The nature of experiment [7]: qHTS of pediatric cancer cell lines to identify multiple opportunities for drug repurposing: Primary screen for NB-EBc1 cells (AID 1347095). Note: potency is the fitted concentration of half-maximal effect. In a few lines:
as §2

The nature of experiment [8]: qHTS of pediatric cancer cell lines to identify multiple opportunities for drug repurposing: Primary screen for U-2 OS cells (AID 1347096). Note: nearly all actives have a fitted effect of over 50% in size. Note: potency is the fitted concentration of half-maximal effect. The method, boiled down:
(§3)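 Cells (500-1,000/well) rested 5 h, then received compounds for 48 h; metabolically active cells were measured by CellTiter-Glo luminescence. Final concentrations spanned up to 46 µM (MIPE, 11-point) or 0.59 nM-46 µM (NPC, 8-point) in primary screens, 11-point in follow-ups.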

Experiment [9] can be described thus: qHTS of pediatric cancer cell lines to identify multiple opportunities for drug repurposing: Primary screen for Saos-2 cells (AID 1347097). Note: nearly all actives have a fitted effect of over 40% in size. Note: potency is the fitted concentration of half-maximal effect. The method, boiled down:
as §2

A short description of experiment [10]: qHTS of pediatric cancer cell lines to identify multiple opportunities for drug repurposing: Primary screen for SK-N-SH cells (AID 1347098). Note: nearly all actives have a fitted effect of over 65% in size. Note: potency is the fitted concentration of half-maximal effect. In a few lines: as §3
Experiment [11] in a line: qHTS of pediatric cancer cell lines to identify multiple opportunities for drug repurposing: Primary screen for NB1643 cells (AID 1347099). Note: nearly all actives have a fitted effect of over 50% in size. Note: potency is the fitted concentration of half-maximal effect. The method, boiled down: as §2
Experiment [12] is described as follows: qHTS of pediatric cancer cell lines to identify multiple opportunities for drug repurposing: Primary screen for BT-12 cells (AID 1347101). Note: nearly all actives have a fitted effect of over 25% in size. Note: potency is the fitted concentration of half-maximal effect. In a few lines:
as §3

Experiment [13] can be described thus: qHTS of pediatric cancer cell lines to identify multiple opportunities for drug repurposing: Primary screen for OHS-50 cells (AID 1347103). Note: nearly all actives have a fitted effect of over 40% in size. Note: potency is the fitted concentration of half-maximal effect. The method, boiled down:
as §3

The nature of experiment [14]: NS1 protein of Zika virus - qHTS assay to identify small molecule inhibitors in human HEK 293 cells (AID 1347053). Note: series mostly up to about 46 µM; nearly all actives have a fitted effect of over 55% in size. The method, boiled down:
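Following 20 h seeding, HEK 293 cells took compound, then 1 h later ZIKV MR766 (MOI = 0.5). Incubation ran 24 h at 37 C before TR-FRET detection of NS1; a drop in signal indicates inhibition.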

The nature of experiment [15]: qHTS of pediatric cancer cell lines to identify multiple opportunities for drug repurposing: Primary screen for Rh18 cells (AID 1347102). Note: nearly all actives have a fitted effect of over 65% in size. Note: potency is the fitted concentration of half-maximal effect. The method, boiled down: as §3
Experiment [16] can be described thus: qHTS of pediatric cancer cell lines to identify multiple opportunities for drug repurposing: Primary screen for LAN-5 cells (AID 1347100). Note: potency is the fitted concentration of half-maximal effect. In a few lines:
as §3

`C=CC[N+]1([C@H]2C[C@H]3[C@@H]4CC[C@H]5C[C@H](OC(C)=O)[C@@H](N6CCCCC6)C[C@]5(C)[C@H]4CC[C@]3(C)[C@H]2OC(=O)CC)CCCCC1`: the Potency entry in experiment [1], in [2], in [3], in experiment [4], in experiment [5] and in experiment [6] was “inactive” in each case. Besides, the Potency result in experiment [7], in [8], in [9], in experiment [10], in experiment [11] and in experiment [12] was “inactive” throughout. Further, the Potency result in experiment [13] was “inactive”.

For the molecule `N#C/C(=C1/SC[C@@H](c2ccc(Cl)cc2Cl)S1)n1ccnc1`, the Potency result in [14], in experiment [8] and in experiment [15] was “inactive” each time. In experiment [5], the Potency is 11.9 µM (active).

In the case of `CCC(CN)=C(c1ccccc1)c1ccccc1`, the Potency entry in experiment [1], in experiment [2], in [3], in experiment [4], in [6] and in [7] was “inactive” each time. In addition, the Potency entry in experiment [8], in experiment [9], in experiment [11], in experiment [16], in experiment [12] and in experiment [15] was “inactive” in each case.

Take `CNC(=O)c1cnn(-c2nc(N)c3ncn([C@@H]4O[C@H](CO)[C@@H](O)[C@H]4O)c3n2)c1`: the Potency result in experiment [1], in [2], in [3], in experiment [4], in experiment [5] and in experiment [6] was “inactive” each time. In addition, the Potency entry in experiment [7], in [8], in experiment [9], in experiment [10], in experiment [11] and in [16] was “inactive” each time. The Potency entry in experiment [12], in experiment [15] and in experiment [13] was “inactive” each time.

With `CN(C)CCN1CCN(c2cccc(Cl)c2)C1=O`, the Potency result in [1], in experiment [2], in [3], in experiment [4], in experiment [5] and in [6] was “inactive” each time. Also, the Potency result in experiment [7], in experiment [8], in [9], in experiment [10], in [11] and in experiment [12] was “inactive” each time. Moreover, the Potency result in [15] and in experiment [13] was “inactive” in each case.

On to `C=CCOc1cc(Cl)ccc1C(=O)NCCN(CC)CC`, for which the Potency result in experiment [1], in experiment [2], in experiment [3], in [4], in experiment [5] and in experiment [6] was “inactive” in each case. The Potency entry in experiment [7], in experiment [8], in experiment [9], in experiment [10], in experiment [11] and in [16] was “inactive” in each case. The Potency result in [12] is “inactive”.

Regarding `CC(C)(C)c1ccc(C(=O)CCCCl)cc1`, the Potency entry in experiment [1], in experiment [2], in experiment [3], in [4], in experiment [5] and in experiment [6] was “inactive” throughout. The Potency result in experiment [8], in [9], in experiment [10], in [11], in [12] and in experiment [15] was “inactive” each time. Also, the Potency entry in experiment [13] is “inactive”.

As for `Cc1c(C)c2c(c(C)c1OC(=O)CCC(=O)OCCO)CC[C@@](C)(CCC[C@H](C)CCC[C@H](C)CCCC(C)C)O2`, the Potency result in experiment [14], in [3], in experiment [8] and in experiment [9] was “inactive” each time.

Consider `CCC1=C[C@@H]2CN(C1)Cc1c([nH]c3ccccc13)[C@@](C(=O)OC)(c1cc3c(cc1OC)N(C)[C@H]1[C@@](O)(C(=O)OC)[C@H](OC(C)=O)[C@]4(CC)C=CCN5CC[C@]31[C@@H]54)C2`, for which the Potency in experiment [1] was 0.0264 µM (active); in experiment [2], 0.0531 µM (active); in [3], 0.0084 µM (active); in experiment [4], 0.0106 µM (active); in experiment [5], 0.0168 µM (active); in experiment [6] it was 0.0276 µM (active). Besides, the Potency in experiment [7] was 0.0335 µM (active); in experiment [11], 2.66 µM (active); in [16] it was 0.0084 µM (active); in experiment [12], 0.0347 µM (active); in experiment [13], 0.0195 µM (active).

On to `Cc1sccc1Br`, for which the Potency entry in [1], in experiment [2], in experiment [3], in experiment [4], in [5] and in experiment [6] was “inactive” each time. In addition, the Potency entry in [7], in experiment [8], in [9], in experiment [10], in experiment [11] and in experiment [16] was “inactive” in each case. Besides, the Potency entry in [12] and in experiment [13] was “inactive” throughout.

With `CC(=O)c1ccc(O)c(C(N)=O)c1`, the Potency result in [1], in experiment [2], in experiment [3], in experiment [5], in [6] and in experiment [7] was “inactive” in each case. The Potency entry in experiment [8], in [9], in experiment [10], in [11], in experiment [16] and in experiment [12] was “inactive” throughout. Moreover, the Potency result in experiment [15] and in [13] was “inactive” each time.

On to `Cc1ccccc1C(=O)N1CC/C(=N\OS(=O)(=O)O)c2ccc(Cl)cc21`, for which the Potency entry in experiment [1], in experiment [2], in experiment [3], in [4], in experiment [6] and in experiment [7] was “inactive” throughout. Further, the Potency entry in experiment [8], in experiment [9], in [10], in experiment [11], in [16] and in experiment [12] was “inactive” each time. The Potency entry in experiment [15] and in experiment [13] was “inactive” throughout.

`CC[C@@H]([C@H](C)O)n1ncn(-c2ccc(N3CCN(c4ccc(OC[C@@H]5CO[C@@](Cn6cncn6)(c6ccc(F)cc6F)C5)cc4)CC3)cc2)c1=O`: the Potency result in [1], in experiment [10] and in [15] was “inactive” throughout. Moreover, the Potency was 18.8 µM (active) in experiment [3], 11.9 µM (active) in [5], 21.1 µM (active) in experiment [7] and 13.8 µM (active) in experiment [13].

In the case of `OC1(c2ccc(Cl)c(C(F)(F)F)c2)CCN(CCCC(c2ccc(F)cc2)c2ccc(F)cc2)CC1`, the Potency is 16.7 µM (active) in experiment [1]; 10.6 µM (active) in [4]; 6.68 µM (active) in [5]; 11 µM (active) in experiment [6]; 11.9 µM (active) in [9]; 24.4 µM (active) in [10]. Further, the Potency in experiment [12] is 21.9 µM (active); in experiment [15], 23.7 µM (active); in [13], 3.89 µM (active).

With `CCCCCCCCCCCC[N+](C)(C)Cc1ccccc1`, the Potency was 16.8 µM (active) in experiment [2]; 8.41 µM (active) in experiment [4]; 2.66 µM (active) in [5]; 15.5 µM (active) in [6]; 4.73 µM (active) in experiment [9]; 15.4 µM (active) in [10]. For the same molecule, the Potency in experiment [11] is 6.68 µM (active); in experiment [12], 4.37 µM (active); in [15], 2.11 µM (active); in [13], 1.74 µM (active). For the same molecule, the Potency entry in experiment [3], in experiment [7] and in experiment [16] was “inactive” in each case.

In the case of `CC(NCCC(c1ccccc1)c1ccccc1)c1ccccc1` (configuration not stated), the Potency is 26.6 µM (active) in experiment [9]; 27.3 µM (active) in experiment [10]; 23.7 µM (active) in experiment [16]; 27.6 µM (active) in [12]; 17.4 µM (active) in experiment [13].

Regarding `CO[C@@H]1[C@@H](OC)[C@H](C)[C@@](O)(CC(=O)O)O[C@H]1[C@H](C)[C@H]1O[C@@]2(CC[C@@](C)([C@H]3CC[C@@](C)([C@@H]4O[C@@H]([C@H]5O[C@](C)(O)[C@H](C)C[C@@H]5C)C[C@@H]4OC4C[C@H](OC)[C@@H](OC)[C@H](C)O4)O3)O2)C[C@H](O)[C@H]1C` (some centres not stated), the Potency was 3.35 µM (active) in [2]; 4.22 µM (active) in experiment [4]; 0.188 µM (active) in [5]; 0.389 µM (active) in [6]; 0.266 µM (active) in experiment [7]; 8.41 µM (active) in experiment [8]. In addition, the Potency in experiment [10] is 2.44 µM (active); in experiment [11], 0.841 µM (active); in [16], 1.06 µM (active); in experiment [12], 0.347 µM (active); in experiment [15] it was 3.76 µM (active); in [13], 0.389 µM (active).
